# Screens: PubChem, National Center for Advancing Translational Sciences (NCATS)
# The list is not random: actives were taken first. Their share in the collection is about 19%.
# DT40 TDP1 CPT = growth inhibition of DT40 Tdp1-/-;hTDP1 cells with camptothecin (screen for TDP1 inhibitors). AID 686979. Potency, µM (top dose mostly 46.2 µM), actives largely listed as inhibitors. chicken DT40 Tdp1-/-;hTDP1 cells + 20 nM CPT, ATP luminescence, 48 h. 420,000 tested, 12% active; also: nearly all actives have a fitted effect of over 55% in size
#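 Chicken DT40 Tdp1-/- cells stably complemented with human TDP1 were seeded at 400 cells/well in medium containing 20 nM camptothecin, exposed to pin-transferred compounds, and grown at 37 °C for at least 48 hr. Viability was read as ATP luminescence.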
# TGFb inhibitor = inhibitors of TGF-b signaling; Potency, µM (titrated, usually from 46.1 µM), most hits filed as inhibitors; HepG2 CAGA-GFP TGF-b/SMAD3 reporter, GFP fluorescence, 18 h; TGF-beta stimulated, 500 pg/mL final; 410,000 tested, 1.2% active; also: nearly all actives have a fitted effect of over 65% in size
#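 HEPG2 CAGA-GFP reporter cells (1000/well, DMEM with 1% FBS) received compounds, then recombinant TGF-beta at 500 pg/mL final for 18 hours at 37 degrees C. Per-cell GFP summed per well was normalised to unstimulated and stimulated DMSO controls before curve fitting.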
# TDP1 cell noCPT = qHTS for Inhibitors of human tyrosyl-DNA phosphodiesterase 1 (TDP1): qHTS in cells in absence of CPT; AID 686978, 2013; DT40 Tdp1-/- hTDP1 cells, no CPT, ATP luminescence, 48 h; Potency, µM (highest dose often 46.2 µM), hits mostly inhibitors; 420,000 tested, 15% active; also: nearly all actives have a fitted effect of over 55% in size
#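 Camptothecin absent (DMSO only). Human TDP1-complemented DT40 knockout cells, 400 cells/well, 37 °C for minimum 48 hr; ATP measured via CellTiter-Glo, 30 min dark incubation, luminescence.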
# HepG2 tox = kills HepG2 cells in TGF-b inhibitor counter-screen; HepG2 CAGA-GFP viability, ATP luminescence, 18 h; AID 588856; Potency, µM (highest dose often 46.1 µM), actives largely listed as cytotoxic; 410,000 tested, 0.76% active
#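 HepG2 CAGA-GFP cells (1000/well, DMEM with 1% FBS) received compound, then TGF-beta at 500 pg/mL final, and were incubated 18 hours at 37 degrees C. Viability was read by CellTiter-Glo luminescence. Media-only wells were set as complete cell-killing and DMSO as no toxicity.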
# IL-1B inflam inh = inflammasome signaling inhibition, IL-1 beta readout; THP-1 LPS/ATP IL-1B secretion, AlphaLISA, 16 h; active compounds read low; activity change, % at 57.5 µM; 360,000 tested, 4.7% active; in the data active = activity change below about -50%; inconclusive = mostly about -30% to -49%
#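 Secreted IL-1B measured by AlphaLISA bead assay after 16 h compound exposure of THP-1 cells; compounds (final up to 57.5 uM) added 1 h before LPS (250 ng/mL) and ATP (1.25 mM) stimulation; lower signal means less secretion.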
# TDP1 block = blocks human tyrosyl-DNA phosphodiesterase 1; Potency, µM (doses to about 130 µM), actives largely listed as inhibitors; AID 485290; recombinant TDP1, AlphaScreen DNA substrate cleavage; 350,000 tested, 0.28% active; also: nearly all actives have a fitted effect of over 40% in size
# Target sequence (Q9NUW8 whole entry, looked up): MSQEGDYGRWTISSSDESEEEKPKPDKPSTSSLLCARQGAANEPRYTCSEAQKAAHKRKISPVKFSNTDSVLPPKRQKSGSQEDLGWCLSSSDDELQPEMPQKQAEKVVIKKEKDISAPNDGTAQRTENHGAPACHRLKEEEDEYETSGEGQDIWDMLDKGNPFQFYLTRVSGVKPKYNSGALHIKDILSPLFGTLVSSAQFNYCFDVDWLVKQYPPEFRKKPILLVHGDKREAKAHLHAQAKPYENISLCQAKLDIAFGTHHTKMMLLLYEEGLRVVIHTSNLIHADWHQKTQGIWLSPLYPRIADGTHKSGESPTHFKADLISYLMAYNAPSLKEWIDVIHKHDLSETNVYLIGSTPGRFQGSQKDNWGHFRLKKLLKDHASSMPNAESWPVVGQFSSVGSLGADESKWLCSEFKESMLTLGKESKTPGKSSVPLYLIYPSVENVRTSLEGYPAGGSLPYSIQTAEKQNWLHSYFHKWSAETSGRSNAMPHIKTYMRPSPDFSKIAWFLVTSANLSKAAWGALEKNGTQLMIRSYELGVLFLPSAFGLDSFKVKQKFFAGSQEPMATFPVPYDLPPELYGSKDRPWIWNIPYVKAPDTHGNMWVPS
#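 Recombinant E. coli-expressed Tdp1 (1 nM) preincubated with compound 15 min at RT, then 5'-biotin/3'-phosphotyrosine-FITC DNA substrate (15 nM) added for 5 min. AlphaScreen beads (10 ug/ml) added, 10 min RT; tyrosine-FITC cleavage read as signal loss.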
# Numbers stand for hits; - = inactive; ? = inconclusive; . = no result shown; [ ] = another dose, or the depositor's remark. Unless noted, calls follow the shape of the dose curve; as a rule, active = well fitted curve in the direction sought with a large enough effect; inconclusive = small, poorly fitted or top-dose-only effect, or another doubt; inactive = no such curve, though single readings can be large; an effect the other way counts as inactive or inconclusive.
SMILES,DT40 TDP1 CPT,TGFb inhibitor,TDP1 cell noCPT,HepG2 tox,IL-1B inflam inh,TDP1 block
O=C(c1ccc2c(c1)OCO2)N1CCN(CCN2C(=O)c3cccc4cccc(c34)C2=O)CC1,-,-,-,-,-,.
COc1cc(CN(C)c2ncnc3sccc23)ccc1OC(F)F,16.4µM,-,11.6µM,-,-,.
COc1cccc(CNC(=O)c2nn(-c3ccccc3Cl)nc2CO)c1,?,-,-,-,.,-
COCCN1C(=O)c2oc3ccc(C)cc3c(=O)c2C12C(=O)N(C)c1ccccc12 (centres undefined),-,-,-,-,.,-
CSc1ccc(CCNC(=O)CN2C(=O)COc3ccc(S(=O)(=O)N4CCCCCC4)cc32)cc1,.,?,.,-,.,-
CCc1cccc(NC(=O)c2ccc3c(c2)c(C)c(C)n3Cc2ccc(F)cc2)c1,15µM,?,?,-,.,-
Cc1ccc(Nc2nc(NCC3CC3)nc3ccsc23)c(C)c1,3.7µM,?,5.8µM,-,?,.
C[C@@H]1CC[C@H](O)/C=C/C(=O)O[C@H](C)CC[C@H](O)/C=C/C(=O)O1,5.2µM,?,5.2µM,-,-,.
Cc1nc(C)c(-c2nnc(-c3ccccc3Cl)o2)cc1C(=O)NN,-,-,-,-,-,.
COC(=O)c1ccc(CSc2nnc(CNC(=O)COc3ccc(Cl)cc3)o2)o1,16µM,-,?,-,-,-
Cc1cc(Cl)ccc1NC(=O)CN1C(=O)C(=O)c2ccccc21,5.8µM,-,4.1µM,-,.,-
O=C(NCC1(c2ccccc2)CCCC1)c1ccc(Br)cc1,?,-,?,-,-,-
Cc1ccc(CN2CCC(=O)N(Cc3ccccn3)CC2)c(C)c1,-,.,-,.,.,.
O=S(=O)(c1ccccc1)N1CCC2(CCCN(c3ccncc3)C2)CC1,2.1µM,.,1.2µM,.,.,.
O=[N+]([O-])c1ccc(O)c(C2=NNC(c3ccccc3F)C2)c1 (centres undefined),23.1µM,12.6µM,16.4µM,-,-57.6,.
COc1ccc(NC(=O)CSc2nc3ccccc3n2Cc2cccc(OC)c2)cc1,?,-,?,-,.,-
COc1ccc(CN2C(=O)c3ccccc3C(/C=N\OCc3ccc(C)cc3)C2=O)cc1 (centres undefined),21µM,-,21µM,-,-,-
Cc1cccc(C)c1OCc1cc(C(=O)NCc2cn(C)nc2C)no1,18µM,-,?,-,-,-
O=NN(CC(=O)NN=CC=Cc1ccccc1)CC(=O)NN=CC=Cc1ccccc1,-,-,-,-,-,.
O=C(Nc1cccc2c1CCCC2)c1cc(C2CCCCN2S(=O)(=O)c2cccs2)on1 (centres undefined),16µM,-,23µM,-,-,.
Cc1c(Cl)cccc1NC(=O)Cn1c(=O)n(Cc2ccco2)c(=O)c2sc3ccccc3c21,?,-,?,-,.,-
CC1CN2C(CCC(C)C2c2ccc(Br)cc2)C(=O)O1 (centres undefined),.,.,.,.,.,-[21 µM]
Cc1ccccc1SCC(=O)NCC(c1ccc(F)cc1)N1CCOCC1 (centres undefined),?,-,?,-,-,-
Cc1cccc(C(=O)Nc2ccc(OCc3cc(=O)n4ccc(C)cc4n3)cc2)c1,-,-,-,-,.,-
O=[N+]([O-])c1c(NCCCO)cc(N2CCN(Cc3ccc4c(c3)OCO4)CC2)c2nonc12,6.5µM,-,5.8µM,-,-,-
SMILES,DT40 TDP1 CPT,TGFb inhibitor,TDP1 cell noCPT,HepG2 tox,IL-1B inflam inh,TDP1 block
COCCCCOc1cc2nc(N3CCCN(C)CC3)nc(NC3CCN(C)CC3)c2cc1OC,13µM,.,11µM,.,.,.
COc1ccccc1NC(=O)c1c(Nc2ccccc2C)sc(C(=O)Nc2cccc(Cl)c2)c1N,21µM,-,?,-,?,-
CN(C(=S)Nc1ccc(Oc2ccccc2)cc1)c1ccc(O)cc1,?,?,?,-,-73,-
CCSc1ccc(C(=O)Nc2cccc(C)n2)cc1[N+](=O)[O-],-,-,?,-,-,-
Cc1nnc(SCC(=O)Nc2ccccc2)c2ccccc12,-,-,?,-,-101.8,?
O=C(CN1C(=O)C(c2ccccc2)Oc2cccnc21)NCc1ccccc1F (centres undefined),21µM,-,?,-,-,-
CCOC(=O)c1c(C)n(-c2ccccc2)c2ccc(OC(=O)c3cccc(Cl)c3)cc12,?,-,26µM,-,.,-[2.28 µM]
CCOc1ccc(Cl)cc1-c1cc(C(=O)NCc2ccccc2)[nH]n1,12µM,?,?,-,?,.
COc1ccc(Cc2noc(CN(C)Cc3ccc(-n4cccn4)cc3)n2)cc1OC,?,-,21µM,-,-,-
CC(=O)N1CCN(C(=O)c2ccc(Cl)c(S(=O)(=O)N3CCc4ccccc43)c2)CC1,-,-,?,-,-,-
FC(F)(F)c1cnc2c(c1)[nH]c(=S)n2-c1ccc(Cl)cc1,20.6µM,?,?,-,-,.
